Drawing on PubChem BioAssay (NCI), this text covers growth for eight compounds.

The panel holds about 83,000 compounds, 20% with a hit somewhere; the sample as a whole holds those more often.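 48-hour exposure, single concentration, 96-well plates; percent growth endpoint where 0 means no net growth. Active: below 10.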 Values without a mark were called inactive. The source made the active and inactive calls.

Test systems include NCI-H23 lung; NCI-H226 lung; NCI-H322M lung; HOP-62 NSCLC; NCI-H460 lung; NCI-H522 lung; A549/ATCC NSCLC; 786-0 renal; COLO 205 colon; DU-145 prostate; K-562 leukemia; MALME-3M melanoma; MDA-MB-231 breast; RXF 393 renal; SF-268 CNS; SF-295 CNS; SF-539 CNS; UACC-257 melanoma; M14 melanoma.
Assay in all cases: NCI-60 one-dose screen, 48 h (100 = growth as untreated, 0 = no growth, -100 = all killed)
Holding throughout (conditions): 10 µM unless noted

As for `COc1ccc(C(=O)OC2C(OC3C(O)COC(O[C@H]4C[C@H]5[C@@H]6CC=C7C[C@@H](O)CC[C@]7(C)[C@H]6CC[C@]5(C)[C@H]4[C@H](C)C(=O)CCC(C)C)C3OC(N)=O)OCC(O)C2O)cc1` (some centres not stated), the growth is 23.3% with NCI-H23 lung; -1.18% (active) in the experiment on NCI-H226 lung; 53.7% in the experiment with NCI-H322M lung; -22.2% (active) in the experiment with HOP-62 NSCLC; -35.7% (active) in the experiment on NCI-H460 lung; -68.7% (active) in the experiment on NCI-H522 lung. In addition, the growth was 11.3% in the experiment on A549/ATCC NSCLC; -59.4% (active) in the experiment with 786-0 renal; -58% (active) in the experiment on COLO 205 colon; 32.8% in the experiment on DU-145 prostate; -45.4% (active) in the experiment on K-562 leukemia; -34.3% (active) with MALME-3M melanoma. For the same compound, the growth in the experiment with MDA-MB-231 breast was -5.1% (active); in the experiment with RXF 393 renal, -64.9% (active); in the experiment with SF-268 CNS, -14.2% (active); in the experiment on SF-295 CNS, -67.2% (active); with SF-539 CNS it was -80% (active); with UACC-257 melanoma it was -63.6% (active). Further, in the experiment with M14 melanoma, the growth is -78.6% (active).
For the compound `COC(=O)C(Br)(C(=O)OC)C(Br)C(Br)C(Br)c1ccccc1` (configuration not stated), the growth with NCI-H23 lung was 94.1%; with NCI-H226 lung it was 91.8%; in the experiment with NCI-H322M lung, 102%; in the experiment with HOP-62 NSCLC, 120%; in the experiment on NCI-H460 lung, 100%; with NCI-H522 lung, -84.5% (active). Besides, the growth is 97.9% with A549/ATCC NSCLC; 86% in the experiment on 786-0 renal; 30.1% in the experiment on COLO 205 colon; 89.3% in the experiment on DU-145 prostate; 19.9% with K-562 leukemia; 47.5% with MALME-3M melanoma. Moreover, the growth with MDA-MB-231 breast is 89%; with RXF 393 renal it was -20.8% (active); in the experiment with SF-268 CNS, 101%; in the experiment on SF-295 CNS, 114%; in the experiment on SF-539 CNS, 26.6%; with UACC-257 melanoma, 56.4%. Besides, in the experiment on M14 melanoma, the growth was 44.2%.
As for `COC(=O)c1ccc2c(c1)nc(-c1cc3ccccc3[nH]c1=O)n2-c1cc(C(C)(C)C)[nH]n1`, the growth was 44.7% in the experiment with NCI-H23 lung; 90.4% with NCI-H226 lung; 77% with NCI-H322M lung; 66.5% with HOP-62 NSCLC; 45.4% in the experiment on NCI-H460 lung; -2.05% (active) in the experiment on NCI-H522 lung. The growth in the experiment with A549/ATCC NSCLC was 81.5%; with 786-0 renal, 33.3%; with COLO 205 colon, 71.6%; in the experiment with DU-145 prostate, 83.7%; in the experiment with K-562 leukemia, 32.2%; in the experiment with MALME-3M melanoma it was 96.2%. Besides, the growth with MDA-MB-231 breast is 68.4%; in the experiment with RXF 393 renal, 89.9%; in the experiment on SF-268 CNS, 72.8%; in the experiment with SF-295 CNS it was 93.8%; in the experiment with SF-539 CNS, 92.6%; in the experiment on UACC-257 melanoma, 78.5%. The growth in the experiment with M14 melanoma is 58.2%.
For the compound `COc1ccc(-c2cc(-c3ccc(OC)cc3)c3sc(=O)[nH]c3n2)cc1`, the growth in the experiment on NCI-H23 lung was 98%; in the experiment on NCI-H226 lung it was 71%; with NCI-H322M lung it was 82.3%; in the experiment on HOP-62 NSCLC it was 70.5%; in the experiment on NCI-H460 lung, 94%; with NCI-H522 lung, 69.1%. Moreover, the growth was 78.4% in the experiment on A549/ATCC NSCLC; 79.3% in the experiment with 786-0 renal; 107% in the experiment with COLO 205 colon; 107% in the experiment with DU-145 prostate; 94.2% in the experiment with K-562 leukemia; 109% with MALME-3M melanoma. For the same compound, the growth is 87.6% in the experiment on MDA-MB-231 breast; 77.7% in the experiment on RXF 393 renal; 92.6% in the experiment with SF-268 CNS; 96.8% in the experiment on SF-295 CNS; 81.8% in the experiment with SF-539 CNS; 104% with UACC-257 melanoma. The growth in the experiment on M14 melanoma is 109%.
With `OC(CCCCCCCCC(O)CN1CCc2ccccc2C1)CN1CCc2ccccc2C1` (configuration not stated), the growth in the experiment on NCI-H23 lung was 101%; with NCI-H226 lung it was 99.9%; in the experiment with NCI-H322M lung, 87.5%; with HOP-62 NSCLC, 103%; in the experiment on NCI-H460 lung, 108%; in the experiment with NCI-H522 lung it was 105%. Further, the growth is 101% in the experiment with A549/ATCC NSCLC; 94.7% in the experiment with 786-0 renal; 101% in the experiment on COLO 205 colon; 108% in the experiment on DU-145 prostate; 97.3% with K-562 leukemia; 97.5% in the experiment on MALME-3M melanoma. Further, the growth in the experiment on MDA-MB-231 breast is 98%; with RXF 393 renal it was 110%; in the experiment on SF-268 CNS it was 102%; with SF-295 CNS, 83.2%; with SF-539 CNS, 101%; in the experiment on UACC-257 melanoma, 98.5%. For the same compound, the growth with M14 melanoma was 109%.
As to `C=CC(=O)N1CN(C(=O)C=C)CN(C(=O)C=C)C1`, the growth with NCI-H23 lung was 67.4%; in the experiment with NCI-H226 lung, 87%; with NCI-H322M lung, 108%; in the experiment on HOP-62 NSCLC, 88.3%; in the experiment with NCI-H460 lung, 102%; in the experiment with NCI-H522 lung it was -35.4% (active). The growth with A549/ATCC NSCLC is 94.6%; in the experiment with 786-0 renal it was 95.7%; in the experiment with COLO 205 colon it was -44.4% (active); in the experiment with DU-145 prostate, 77%; in the experiment with K-562 leukemia, 23.5%; in the experiment on MALME-3M melanoma, -41.9% (active). The growth in the experiment on MDA-MB-231 breast is 103%; in the experiment with RXF 393 renal, 10.2%; in the experiment on SF-268 CNS it was 85.3%; in the experiment with SF-295 CNS, 112%; in the experiment with SF-539 CNS, 71.7%; in the experiment with UACC-257 melanoma, 48%. Further, in the experiment on M14 melanoma, the growth was 87.1%.
With `CCCCCN(CCCCC)C(=O)C(CCC(=O)O)NC(=O)c1ccc(Cl)c(Cl)c1` (configuration not stated), the growth in the experiment with NCI-H23 lung was 105%; in the experiment on NCI-H226 lung, 92.6%; in the experiment on NCI-H322M lung, 102%; in the experiment on HOP-62 NSCLC, 102%; in the experiment with NCI-H460 lung, 106%; with NCI-H522 lung it was 110%. Besides, the growth was 85% in the experiment on A549/ATCC NSCLC; 106% with 786-0 renal; 120% in the experiment on COLO 205 colon; 113% in the experiment with DU-145 prostate; 115% in the experiment on K-562 leukemia; 104% with MALME-3M melanoma. Further, the growth in the experiment with MDA-MB-231 breast is 88.1%; in the experiment with RXF 393 renal it was 106%; with SF-268 CNS, 110%; with SF-295 CNS it was 110%; in the experiment on SF-539 CNS, 113%; in the experiment on UACC-257 melanoma, 111%. Besides, in the experiment with M14 melanoma, the growth is 109%.
As to `Cc1cc(-c2ccc(N=Nc3c(S(=O)(=O)O)cc4cc(S(=O)(=O)O)cc(O)c4c3O)c(C)c2)ccc1N=Nc1c(S(=O)(=O)O)cc2cc(S(=O)(=O)O)cc(O)c2c1O`, the growth was 101% in the experiment on NCI-H23 lung; 99.3% in the experiment with NCI-H226 lung; 80.7% in the experiment on NCI-H322M lung; 82.7% in the experiment on HOP-62 NSCLC; 130% in the experiment on NCI-H460 lung; 99.3% with NCI-H522 lung. In addition, the growth was 101% in the experiment with A549/ATCC NSCLC; 113% in the experiment on 786-0 renal; 92% in the experiment on COLO 205 colon; 112% with DU-145 prostate; 125% in the experiment on K-562 leukemia; 100% in the experiment with MALME-3M melanoma. Further, the growth in the experiment with MDA-MB-231 breast was 107%; in the experiment with RXF 393 renal it was 80.1%; with SF-268 CNS, 104%; with SF-295 CNS, 94.1%; in the experiment with SF-539 CNS, 101%; in the experiment on UACC-257 melanoma, 102%. The growth in the experiment with M14 melanoma was 103%.
